# Results: PubChem BioAssay (NCATS)
# A number with no mark means an inactive call. Results filed as inconclusive are left out. Calls of active or inactive are those of the source. Calls come from the whole dose curve; as a rule, active = well fitted curve in the direction sought with a large enough effect; inconclusive = small, poorly fitted or top-dose-only effect, or another doubt; inactive = no such curve, though single readings can be large; an effect the other way counts as inactive or inconclusive.
# Tested on: not listed separately
# Experiment: Inducers of the Endoplasmic Reticulum Stress Response (ERSR) in human glioma: Validation (AID 504836); note: 0% is about no effect
# Conditions: human glioma cells, ER stress response reporter; series mostly up to 38.3 µM; activation: at the top concentration
# Outline: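 ERSR induction read as luciferase luminescence (Bright-Glo, 10 min at room temperature) in stably transfected human U87-MG glioma cells exposed to compounds for 16 h, using GRP78 as sensor.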
Compound,activation,outcome
CN(C)C(=O)Oc1ccc[n+](C)c1,-4.55%,
CCOC(=O)[C@H](CCc1ccccc1)N[C@@H](C)C(=O)N1[C@H](C(=O)O)C[C@H]2CCCC[C@@H]21,-0.187%,
CNCC(O)c1ccc(O)c(O)c1 (stereo not drawn),-3.67%,
CCN1CCCC1CNC(=O)c1cc(S(=O)(=O)CC)c(N)cc1OC (stereo not drawn),-3.25%,
CC(CCc1ccc(O)cc1)NCCc1ccc(O)c(O)c1 (stereo not drawn),2.75%,
CCCCCCCC/C=C\CCCCCCCC(=O)NCc1ccc(O)c(OC)c1,0.188%,
NC(=O)c1ncn([C@@H]2O[C@H](CO)[C@@H](O)[C@H]2O)c1O,-1.2%,
Cc1ccc(Cl)c(Nc2ccccc2C(=O)O)c1Cl,3.82%,
COC(=O)[C@@H]1[C@H]2C[C@H]3c4[nH]c5ccccc5c4CCN3C[C@@H]2CC[C@@H]1O,-3.44%,
Nc1ccc(S(=O)(=O)Nc2ccnn2-c2ccccc2)cc1,-2.81%,
FC(F)(F)c1ccccc1-n1ccnc1,-5.84%,
NC/C=C/C(=O)O,4.31%,
CC(C)C[C@H]1C(=O)N2CCC[C@H]2[C@]2(O)O[C@](NC(=O)[C@@H]3C=C4c5cccc6[nH]c(Br)c(c56)C[C@H]4N(C)C3)(C(C)C)C(=O)N12,2.76%,
CC(=O)N1CCN(c2ccc(OC[C@H]3CO[C@](Cn4ccnc4)(c4ccc(Cl)cc4Cl)O3)cc2)CC1,-1.15%,
CCn1nc(C(=O)O)c(=O)c2cc3c(cc21)OCO3,-3.52%,
Cc1nc2c([nH]1)c(=O)n(C)c(=O)n2Cc1ccco1,0.44%,

Compound,activation,outcome
COCCOC(=O)C1=C(C)NC(C)=C(C(=O)OC(C)C)C1c1cccc([N+](=O)[O-])c1 (stereo not drawn),-1.48%,
O=c1[nH]c(=O)n([C@H]2C[C@H](O)[C@@H](CO)O2)cc1Br,-4.26%,
Nc1nc2ccc(OC(F)(F)F)cc2s1,-3.72%,
O=C(O)CN(CCN(CC(=O)O)CC(=O)O)CCN(CC(=O)O)CC(=O)O,-2.97%,
O=C1NCC2(CCN(CCc3ccccc3)CC2)O1,-1.8%,
Clc1ccc2nsnc2c1NC1=NCCN1,-4.09%,
NCCS(=O)(=O)O,-1.34%,
CCN1CCC[C@H]1CNC(=O)c1cc(S(N)(=O)=O)ccc1OC,-3.06%,
CCN(CC)CCNC(=O)c1cc(S(C)(=O)=O)ccc1OC,-1.39%,
C[N+](C)(C)CCCCCC[N+](C)(C)C,,inactive
CCCNC(C)C(=O)Nc1ccccc1C (stereo not drawn),-2.81%,
CC[N+](CC)(CC)CCOc1cccc(OCC[N+](CC)(CC)CC)c1OCC[N+](CC)(CC)CC,-5.57%,
CCN(CC)CCNC(=O)c1ccc(N)cc1,-0.55%,
Nc1cc(=O)[nH]c(N)n1,0.0828%,
CCOC(=O)C1=C(C)NC(C)=C(C(=O)OC)C1c1cccc([N+](=O)[O-])c1 (stereo not drawn),-0.249%,
COc1ccc(C2CNC(=O)C2)cc1OC1CCCC1 (stereo not drawn),-0.709%,

# Target: Ubiquitin carboxyl-terminal hydrolase 1 (Homo sapiens) (UniProt O94782)
# Experiment: Inhibitors of USP1/UAF1: Pilot qHTS (AID 504865); note: nearly all actives have a fitted effect of over 35% in size; note: potency is the fitted concentration of half-maximal effect;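 for activity change, negative = inhibition: rhodamine fluorescence freed from ubiquitin-rhodamine substrate followed over time; top concentration of the series differs between compounds; % is set by controls: 0 for no effect and ±100 for the full control effect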
# Conditions: purified USP1/UAF1, Ub-rhodamine cleavage fluorescence; series mostly up to 114 µM; activity change, negative = inhibition: at the top concentration
# Outline: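 USP1/UAF1 complex (1nM) preincubated with compound 15 min at room temperature, then Ub-Rho substrate (150nM final) added. Fluorescence read kinetically at 480/540 nm, 6 reads every 60 seconds. Buffer: 50mM HEPES pH 7.8, 0.5mM EDTA, 0.1 mg/ml BSA, 1mM TCEP, 0.01% Tween-20.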
# Ubiquitin carboxyl-terminal hydrolase 1 (Homo sapiens), sequence (O94782 whole entry, looked up): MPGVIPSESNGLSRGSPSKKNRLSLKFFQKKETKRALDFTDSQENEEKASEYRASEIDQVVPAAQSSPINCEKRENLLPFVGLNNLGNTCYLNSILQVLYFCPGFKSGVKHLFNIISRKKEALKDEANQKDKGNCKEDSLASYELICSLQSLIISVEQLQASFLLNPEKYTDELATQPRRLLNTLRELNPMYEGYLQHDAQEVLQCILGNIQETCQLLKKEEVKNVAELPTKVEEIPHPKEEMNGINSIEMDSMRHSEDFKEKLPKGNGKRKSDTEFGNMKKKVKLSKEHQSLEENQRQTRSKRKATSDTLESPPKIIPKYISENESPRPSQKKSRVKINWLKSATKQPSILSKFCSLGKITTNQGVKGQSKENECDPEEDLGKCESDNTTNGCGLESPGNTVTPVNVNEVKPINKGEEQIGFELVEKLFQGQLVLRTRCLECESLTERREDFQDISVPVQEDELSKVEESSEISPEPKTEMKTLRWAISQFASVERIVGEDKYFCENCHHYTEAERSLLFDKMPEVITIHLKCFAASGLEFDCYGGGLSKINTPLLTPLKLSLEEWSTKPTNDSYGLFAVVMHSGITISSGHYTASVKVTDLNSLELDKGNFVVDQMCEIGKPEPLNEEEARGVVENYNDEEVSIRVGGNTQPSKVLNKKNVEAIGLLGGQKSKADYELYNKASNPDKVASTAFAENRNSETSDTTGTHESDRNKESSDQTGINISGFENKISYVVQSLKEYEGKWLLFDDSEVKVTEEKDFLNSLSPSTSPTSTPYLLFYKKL
Compound,"activity change, negative = inhibition",Potency
CCCCCCC(=O)CCCCCC/C=C/C[C@@H](O)[C@H](O)[C@@](N)(CO)C(=O)O,0.843%,
COc1c2c(cc3c1OCO3)CCN(C)C2,14.4% [at 54.9 µM],
O=C(N/N=C/c1ccc([N+](=O)[O-])o1)c1cc([N+](=O)[O-])cc([N+](=O)[O-])c1O,-4.24%,
CCC1(c2ccccc2)C(=O)N(COC)C(=O)N(COC)C1=O,-2.67%,
O=C1Nc2ccc(Cl)cc2C(c2ccccc2)=NC1O (stereo not drawn),-2.64%,
CC(C)C[C@H]1C(=O)N2CCC[C@H]2[C@]2(O)O[C@](NC(=O)[C@@H]3C=C4c5cccc6[nH]c(Br)c(c56)C[C@H]4N(C)C3)(C(C)C)C(=O)N12,-5.67%,
CC(=O)N1CCN(c2ccc(OC[C@H]3CO[C@](Cn4ccnc4)(c4ccc(Cl)cc4Cl)O3)cc2)CC1,-13.8%,
COc1cccc([C@@]2(O)CCCC[C@@H]2CN(C)C)c1,-4.55%,
CC[N+](CC)(CC)CCOc1cccc(OCC[N+](CC)(CC)CC)c1OCC[N+](CC)(CC)CC,,inactive
CCOC(=O)CC(SP(=S)(OC)OC)C(=O)OCC (stereo not drawn),-8.82%,
O=C1c2ccccc2C(=O)C1C(=O)C(c1ccccc1)c1ccccc1,,31.6 µM (active)
